Assay outcomes from PubChem BioAssay.
USP2a block – USP2a (human) protease inhibition. O75604. USP2 core, Ub-CHOP2 coupled fluorogenic reporter, 485/531. Potency, µM (series often up to 38.3 µM), for the others: at the top dose activity change, negative = inhibition, usual class: inhibitors. actives 0.01% (n = 330,000);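 also: potency is read from the fitted curve at half-maximal effect; plate controls were DMSO wells for no effect and full inhibition by NEM control for full effect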
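Cell-free coupled assay: 10nM USP2 core preincubated 30min RT with compound in Tris-HCl pH 8.0/CaCl2/CHAPS buffer, then 25nM Ub-CHOP2 and 25nM reporter substrate; fluorescence (Ex 485/Em 531) read after 60min RT, normalized to NEM inhibition, concentration-response curves fitted.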
USP1-UAF1 inh – inhibitors of human USP1/UAF1 deubiquitinase; O94782; recombinant USP1/UAF1, Ub-Rhodamine cleavage fluorescence; Potency, µM (highest dose often 57.1 µM), inactives show at the top dose activity change, negative = inhibition, usual class: inhibitors; actives 0.23% (n = 390,000); also: potency is read from the fitted curve at half-maximal effect; % is scaled to controls: 0 for no effect and ±100 for the full control effect; nearly all actives have a fitted effect of over 60% in size
Target sequence (O94782 whole entry, looked up): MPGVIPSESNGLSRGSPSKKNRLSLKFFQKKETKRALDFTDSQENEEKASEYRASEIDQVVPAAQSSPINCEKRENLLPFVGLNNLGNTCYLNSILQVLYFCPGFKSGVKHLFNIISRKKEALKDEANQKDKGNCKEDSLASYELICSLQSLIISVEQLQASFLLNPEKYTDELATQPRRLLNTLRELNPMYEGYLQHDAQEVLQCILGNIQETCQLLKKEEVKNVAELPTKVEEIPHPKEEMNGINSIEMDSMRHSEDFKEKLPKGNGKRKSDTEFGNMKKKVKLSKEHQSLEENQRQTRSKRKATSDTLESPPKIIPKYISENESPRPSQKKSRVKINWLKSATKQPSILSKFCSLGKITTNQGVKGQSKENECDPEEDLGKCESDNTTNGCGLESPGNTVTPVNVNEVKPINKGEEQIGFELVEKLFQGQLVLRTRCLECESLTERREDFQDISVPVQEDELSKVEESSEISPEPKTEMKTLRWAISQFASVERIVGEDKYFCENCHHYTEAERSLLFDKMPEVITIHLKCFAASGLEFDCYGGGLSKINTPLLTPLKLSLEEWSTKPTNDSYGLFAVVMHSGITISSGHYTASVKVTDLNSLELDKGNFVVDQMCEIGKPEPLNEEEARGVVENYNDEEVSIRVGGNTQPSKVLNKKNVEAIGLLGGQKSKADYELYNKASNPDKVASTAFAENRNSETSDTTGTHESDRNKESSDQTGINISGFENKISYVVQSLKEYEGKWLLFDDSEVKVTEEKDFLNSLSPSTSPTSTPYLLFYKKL
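High-throughput fluorogenic screen: 1nM USP1/UAF1 complex, Ub-Rho substrate 150nM final, 50mM HEPES pH 7.8 with 0.5mM EDTA, 0.1 mg/ml BSA, 1mM TCEP and 0.01% Tween-20.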
ATXN2 expr inh – inhibitors of ATXN2 expression. HEK-293 ATXN2-luciferase reporter, luminescence, 24 h. Potency, µM (highest dose often 57 µM), without a hit: at the highest dose activity change, negative = inhibition, usual class: inhibitors. actives 0.72% (n = 360,000). AID 1745845; also: potency is read from the fitted curve at half-maximal effect; % is scaled to controls: 0 for no effect and ±100 for the full control effect; nearly all actives have a fitted effect of over 55% in size
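ATXN2-luciferase reporter cells (luciferase flanked by upstream and downstream ATXN2 gene portions) were treated 24 h at 37 °C with compounds at up to 57 uM. SteadyGlo luminescence gave expression; GF-AFC fluorescence gave viability.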
S2 tox – cell viability loss in ATXN counter-screen; S2 cells (HEK-293 line with an ATXN2-luciferase reporter) viability, CellTiter-Fluor protease fluorescence, 24 h; Potency, µM (titrated, usually from 56.7 µM), most hits filed as cytotoxic; actives 0.49% (n = 400,000); AID 651635; also: potency is read from the fitted curve at half-maximal effect; nearly all actives have a fitted effect of over 40% in size
IL-1B inflam inh – inflammasome signaling inhibition, IL-1 beta readout. actives 4.7% (n = 360,000). activity change, % at 57.5 µM. THP-1 LPS/ATP IL-1B secretion, AlphaLISA, 16 h; hits give low values; in the data active = activity change below about -50%; inconclusive = mostly about -30% to -49%; also: % is scaled to controls: 0 for no effect and ±100 for the full control effect
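Secreted IL-1B measured by AlphaLISA bead assay after 16 h compound exposure of THP-1 cells; compounds (final up to 57.5 uM) added 1 h before LPS (250 ng/mL) and ATP (1.25 mM) stimulation; lower signal means less secretion.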
Numbers without * were called inactive. Rows were chosen to be rich in hits. Some 4.8% of all compounds tested hit in one or more screens of this group. Unless noted, calls follow the shape of the dose curve; as a rule, active = well fitted curve in the direction sought with a large enough effect; inconclusive = small, poorly fitted or top-dose-only effect, or another doubt; inactive = no such curve, though single readings can be large; an effect the other way counts as inactive or inconclusive.

Cc1cnc(SCC2CCCO2)nc1C1CCCN(C(=O)c2ccc(S(N)(=O)=O)cc2)C1 (centres undefined) was read as S2 tox inactive.
Cc1ccc(NC(=S)NNc2ccc([N+](=O)[O-])cc2S(=O)(=O)Nc2ccccc2C(=O)O)cc1C was read as USP2a block -2.0%, USP1-UAF1 inh -20.9%, ATXN2 expr inh -6.7%, S2 tox 31.6µM* and IL-1B inflam inh -11.2.
Screening Cc1ccc(-c2nnc(N3CCN(c4ccccn4)CC3)c3ccccc23)cc1 returned USP2a block -2.4%, USP1-UAF1 inh -22.7%, ATXN2 expr inh inconclusive, S2 tox inconclusive and IL-1B inflam inh -89.4*.
c1ccc(Cn2c(CSc3nnnn3-c3ccccc3)nc3ccccc32)cc1 was read as USP2a block 2.8%, USP1-UAF1 inh -0.7%, ATXN2 expr inh -19.0%, S2 tox inactive and IL-1B inflam inh 9.5.
`CCCCN(CC)CCCNC(=O)C1CCN(c2ncnc3c2sc2cccc(F)c23)CC1` gave USP2a block 1.4%, USP1-UAF1 inh -8.1%, ATXN2 expr inh -7.1%, S2 tox inactive and IL-1B inflam inh -97.2*.
`COc1ccc(C)cc1S(=O)(=O)Nc1cccc(-c2cn3cccnc3n2)c1` gave USP2a block 0.6%, USP1-UAF1 inh -5.0%, ATXN2 expr inh -26.5%, S2 tox inactive and IL-1B inflam inh -19.8.
Screening O=C(Nc1nnc(-c2ccccc2)o1)c1ccc(Cl)cc1 returned USP1-UAF1 inh -11.7%, ATXN2 expr inh 20µM* and IL-1B inflam inh 51.3.
For CC(C)CC(COCc1ccc(C(F)(F)F)cc1)N1CCN(C(=O)c2ccc(C(F)(F)F)cc2)CCC1=O (centres undefined) the results were USP2a block -9.0%, USP1-UAF1 inh -28.6%, ATXN2 expr inh inconclusive, S2 tox inconclusive and IL-1B inflam inh -53.8*.
`Cc1ccc(C(C#N)c2ccc3c(C(F)(F)F)cc(C(F)(F)F)nc3n2)cc1` (centres undefined) gave USP2a block 0.0%, USP1-UAF1 inh -18.3%, ATXN2 expr inh inconclusive, S2 tox inconclusive and IL-1B inflam inh inconclusive.
`Cc1ccc(CN(C(=O)c2ccc(C(C)(C)C)cc2)c2ccccn2)o1` gave USP1-UAF1 inh -10.8%, ATXN2 expr inh 36.3% and S2 tox inactive.
Screening COc1ccc(C2CC(c3ccccc3)=NN2C(=O)COC(=O)C2CC2)cc1 (centres undefined) returned USP2a block -7.4%, USP1-UAF1 inh -8.9%, ATXN2 expr inh 0.1%, S2 tox inactive and IL-1B inflam inh -14.1.
CC(C)CN(C[C@H](O)[C@H](Cc1ccccc1)NC(=O)O[C@H]1CCOC1)S(=O)(=O)c1ccc(N)cc1 was read as ATXN2 expr inh -3.3%.
For C=CCC[C@H](Cc1ccc(F)cc1)C(=O)OC[C@H](Cc1c[nH]c2ccccc12)NC(=O)[C@@H](CC=C)CC(=O)N(CCO)Cc1ccccc1 the results were USP2a block -0.3%, USP1-UAF1 inh -15.9%, ATXN2 expr inh 0.0% and IL-1B inflam inh inconclusive.
COc1ccc(C(CNC(=O)c2cccc(S(=O)(=O)N3CCc4ccccc43)c2)N(C)C)cc1 (centres undefined) was read as USP2a block 3.0%, USP1-UAF1 inh -7.8%, ATXN2 expr inh -8.8%, S2 tox inactive and IL-1B inflam inh -74.9*.
For COc1ccc2c(c1)-c1nc(-n3ncc(C(=O)NC[C@@H]4CCCN5CCCC[C@H]45)c3C)ncc1CC2 the results were S2 tox 25.1µM*.
Screening O=C(CC1CCCC1)Nc1ccc(Br)cc1 returned USP2a block -1.9%, USP1-UAF1 inh -3.0%, ATXN2 expr inh 42.3%, S2 tox inactive and IL-1B inflam inh -56.3*.
`COc1ccccc1C1CCN(Cc2ccccc2)CC1` gave USP2a block -4.9%, USP1-UAF1 inh -12.2%, ATXN2 expr inh inconclusive, S2 tox inactive and IL-1B inflam inh -9.4.
`Cc1oc(-c2cccc(NC(=O)c3ccccn3)c2)nc1CNC(=O)c1ccc(C(F)(F)F)cc1` gave S2 tox inactive.
`O=C(O)c1cc2c([nH]c1=O)CCCC2` gave USP2a block 0.1%, USP1-UAF1 inh -3.0%, ATXN2 expr inh -8.6%, S2 tox inactive and IL-1B inflam inh -5.8.
Cc1ccc(C)n1-c1ccc(C(=O)/C=C/N(C)C)cc1 was read as USP2a block 5.3%, USP1-UAF1 inh -7.8%, ATXN2 expr inh -37.0%, S2 tox inactive and IL-1B inflam inh -86.6*.
Screening OC[C@H]1O[C@@H](n2cnc3c(Nc4ccccc4)ncnc32)[C@H](O)[C@@H]1O returned USP2a block -1.1%, USP1-UAF1 inh -4.8%, ATXN2 expr inh 36.7%, S2 tox inactive and IL-1B inflam inh -19.6.
For CCNC(=O)c1cc2c(c(-c3cccc(-c4cccc(C(=O)N(C)C)c4)c3)n1)[C@H](CCO)N(S(=O)C(C)(C)C)C2 (some centres undefined) the results were ATXN2 expr inh 11.5%, S2 tox inactive and IL-1B inflam inh 0.0.
Screening CCC(C)NCCCOc1cc(Cl)ccc1Cl (centres undefined) returned USP2a block 0.3%, USP1-UAF1 inh 4.8%, ATXN2 expr inh -28.9%, S2 tox inactive and IL-1B inflam inh 0.0.
Cc1cc(C)cc(Nc2cc(C(=O)NCCCN(Cc3ccccc3)C(C)C)c3ccccc3n2)c1 was read as USP1-UAF1 inh -18.5%, ATXN2 expr inh 14.1µM* and S2 tox 12.6µM*.
Screening CC(C)C[C@H](NC(=O)c1nc[nH]c1C(=O)N[C@@H](CC(C)C)C(=O)OC(C)(C)C)C(=O)OC(C)(C)C returned USP2a block -22.3%, USP1-UAF1 inh -6.8%, ATXN2 expr inh inconclusive, S2 tox 22.4µM* and IL-1B inflam inh inconclusive.
`S=C(NCc1ccco1)NC1CCCc2ccccc21` (centres undefined) gave USP2a block 1.9%, USP1-UAF1 inh -1.6%, S2 tox inactive and IL-1B inflam inh -4.1.
CC(C)(CNC(=O)c1ccc(-c2ccccc2Cl)o1)N1CCOCC1 was read as USP2a block -0.9%, USP1-UAF1 inh -4.7%, ATXN2 expr inh 37.5%, S2 tox inactive and IL-1B inflam inh -55.6*.
For C/C(=N/NC(=O)c1ccc(C(C)(C)C)cc1)c1ccccn1 the results were USP1-UAF1 inh 12.8%, ATXN2 expr inh inconclusive, S2 tox inactive and IL-1B inflam inh 83.5.
